# Experimental data: PubChem BioAssay AID1236 (Emory University Molecular Libraries Screening Center, 2008)
# Hit rate of the full screen: of about 220,000 compounds, about 800 (0.36%) were called active.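 The calls were made as follows: active = inhibition above about 50% (limit read from the data); inactive = the rest.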 The full list was thinned out, with actives kept by preference.
# System: calpain II (m-calpain), Sus scrofa
# Experiment: m-calpain protease activity blockers – biochemical, fluorogenic peptide substrate, 1536-well, primary screen (AID 1236)
# Conditions: purified calpain II, 30 min, at 16 µM, active compounds read high
row,SMILES,inhibition
1,O=C(c1ccc(Cl)c([N+](=O)[O-])c1)N1CCN(c2ccccc2)CC1,14% (inactive)
2,O=C(/C=C/c1ccc(Cl)cc1)N1CCN(c2ccccc2[N+](=O)[O-])CC1,37.4% (inactive)
3,C=CCn1c(-c2ccc(Cl)cc2)ccc(C#N)c1=O,-6.13% (inactive)
4,O=c1cc(N2CCN(Cc3ccccc3)CC2)c(-c2ccccc2)n[nH]1,-13.6% (inactive)
5,O=C(Oc1cccnc1)c1cc2ccccc2oc1=O,-6.4% (inactive)
6,COc1ccc(OC(C)C(=O)Nc2cccnc2)cc1 (configuration not stated),-45% (inactive)
7,Cc1c(C(=O)c2cccc([N+](=O)[O-])c2)c2ccccn2c1CCC#N,10.5% (inactive)
8,COC(=O)c1sccc1NC(=O)CC1C(=O)NCCN1C(=O)Nc1ccc(F)cc1F (configuration not stated),-15.5% (inactive)
9,CCCOc1ccc(NC(=O)C2OC3OC(C)(C)OC3C3OC(C)(C)OC23)cc1 (configuration not stated),-15.2% (inactive)
10,CSCc1cc(N(C)C)nc(SCc2ccc(Cl)cc2Cl)n1,8.94% (inactive)
11,N=c1oc2ccccc2cc1C(=O)N/N=C/c1ccccc1,14.5% (inactive)
12,NC(N)=N/N=C/c1ccc(Cl)c([N+](=O)[O-])c1,-20% (inactive)
13,COC/C=C/C1=CC2=CC(=O)C(C)(OC(=O)CCC(=O)OC)C(=O)C2=CO1 (configuration not stated),-93.8% (inactive)
14,NC(N)=N/N=C/c1ccc(OCc2ccc(Cl)cc2Cl)cc1,61.9% (active)
15,Nc1ccccc1SC(C[N+](=O)[O-])c1ccccc1 (configuration not stated),2.09% (inactive)
16,Cc1nc(-c2ccccc2)sc1C(=O)/C=C/c1ccccc1,-0.94% (inactive)
17,S=c1[nH]nc(-c2cccs2)n1/N=C/c1cn(-c2ccccc2)nc1-c1ccc(Cl)cc1,-33.4% (inactive)
18,CCOc1cc(/C=N/NC(=O)OC)ccc1OCCSc1ccc(Cl)cc1,-7.99% (inactive)
19,O=C1OC(OC(=O)c2ccccc2Br)C(N2CCOCC2)=C1Cl (configuration not stated),-3.83% (inactive)
20,CCN(CC(=O)NCCc1ccccc1)S(=O)(=O)c1ccccc1,13.4% (inactive)
21,O=C(Cn1cncn1)N/N=C/c1c2ccccc2cc2ccccc12,-113% (inactive)

row,SMILES,inhibition
1,O=C(CCS(=O)(=O)Cc1ccccc1)Nc1ccc2c(c1)OCCO2,-23.4% (inactive)
2,Nc1ccccc1Sc1ccc(C(F)(F)F)cc1[N+](=O)[O-],87.2% (active)
3,CC1(C)CCSC(/C=C/c2ccccc2)=N1,-19.7% (inactive)
4,CC1(C)OC(=O)C(=CSc2ccc(C(C)(C)C)cc2)C(=O)O1,-10.7% (inactive)
5,O=c1cc(N2CCCCC2)c(-c2ccccc2)nn1Cc1cccc(F)c1,55.9% (active)
6,CCn1c(SCC(=O)Nc2ccc(S(=O)(=O)Nc3onc(C)c3C)cc2)nnc1-c1ccccc1,-78.3% (inactive)
7,CCOc1cc(/C=N/O)cc(Br)c1OC,2.94% (inactive)
8,CCCc1cc(-c2n[nH]c(=S)n2CC)c2ccccc2n1,-40.7% (inactive)
9,CC(C)N(Cc1ccccc1)C(=S)Nc1ccc(OC(F)F)cc1,18.2% (inactive)
10,N#CCCCn1c(O)c(N=NC(=O)C(O)c2ccccc2)c2ccccc21 (configuration not stated),-3.6% (inactive)
11,CCNC(=S)N1CCN(C(=O)c2ccco2)CC1,-6.94% (inactive)
12,COc1cc(/C=N/O)cc(Br)c1OCc1cccc(Cl)c1,56.7% (active)
13,Cc1ccccc1C(=O)OC1OC(=O)C(Cl)=C1Nc1ccccc1 (configuration not stated),-2.86% (inactive)
14,CC(C)C[C@H](NC(=O)[C@@H]1O[C@H]1C(=O)O)C(=O)NCCCCN=C(N)N,98.8% (active)
15,Nc1cc(C(F)(F)F)ccc1N1CCOCC1,-2.56% (inactive)
16,O=C(O)C1=C[C@H](c2cccs2)C[C@H](OCCCCO)O1,-6.55% (inactive)
17,COc1ccc(C(=O)O/N=C(\N)Cc2ccc(Cl)cc2Cl)cc1OC,11.8% (inactive)
18,CCC(=O)Nc1ccc(C(=O)N2CCN(C(=O)c3ccco3)CC2)cc1,50.8% (active)
19,C/C(=N\NC(=O)CNc1cccc2ccccc12)c1ccc(Br)s1,17.6% (inactive)
20,CC(=O)c1ccc(NC(=S)N(Cc2ccccc2)C(C)C2CC2)cc1 (configuration not stated),69.5% (active)
21,CN(C(=O)CCn1c(=S)oc2ccccc21)C1CCCCC1,6.83% (inactive)

row,SMILES,inhibition
1,O=c1c2ccccc2c(-c2ccccc2)nn1Cc1ccccc1,11.2% (inactive)
2,Cc1nc2ccccc2c(C)c1C(=O)c1ccc(F)cc1,-9.43% (inactive)
3,COc1ccc(CN2CCCCC2C)cc1OC (configuration not stated),-66% (inactive)
4,N#Cc1ccc(N2Cc3ccccc3/C2=N/C(=O)Nc2ccc(Cl)cc2)cc1,-5.24% (inactive)
5,O=C(N/N=C\c1cccc(Br)c1)c1ccccc1-n1cccc1,68% (active)
6,COc1ccc(C(=O)C2CCCN(C(=O)c3cc4nc(C)cc(C)n4n3)C2)cc1F (configuration not stated),-25.8% (inactive)
7,CC(O)C(NS(=O)(=O)c1ccc(Cl)cc1)C(=O)OCc1cc([N+](=O)[O-])cc2c1OCOC2 (configuration not stated),-6.26% (inactive)
8,CC1=NNC(=O)C1CCC(=O)N/N=C(\C)c1ccc(Cl)cc1 (configuration not stated),-20.4% (inactive)
9,Cc1[nH]c2ccccc2c1/C=N\NC(=O)Cn1nnc(-c2ccccc2)n1,54.8% (active)
10,O=C(Nc1ccccc1Cl)O/N=C(/c1ccccc1)c1ccccn1,-15.9% (inactive)
11,C=CCNc1nc(Nc2ccc(Cl)cc2)nc(OC)n1,-20.2% (inactive)
12,S=c1[nH]nc(Nc2ccccc2)s1,31.7% (inactive)
13,CCOc1ccc(/C=N/OCC(=O)NCc2cccs2)cc1,3.21% (inactive)
14,Cc1cc(NC(=O)/C=C/C(=O)N(CC(=O)NC2CCCC2)c2ccc(F)cc2)no1,1.62% (inactive)
15,O=C(Cn1nnc(-c2ccccc2)n1)N/N=C/c1ccc(-c2ccc(Cl)cc2)o1,-60.4% (inactive)
16,O=C(Cn1nnc(-c2ccccc2)n1)NCc1ccccc1,8.33% (inactive)
17,O=C(CN(c1cccc(Cl)c1)S(=O)(=O)c1ccccc1)NN=C1CCCC1,-9.25% (inactive)
18,CNc1nc(SC)nc(N(C#N)CC(=O)OC)n1,-4.33% (inactive)
19,COc1ccccc1N1CCN(C(=O)CSc2ncnc3c2cnn3-c2ccc(C)c(C)c2)CC1,-19.6% (inactive)
20,COc1ccc(C(=O)Nc2cccnc2)cc1C(=O)Nc1cccnc1,17.3% (inactive)
